Pol beta inh: inhibitors of human DNA polymerase beta. 340,000 tested, 1.3% active. P06746. AID 485314. Pol beta primer extension/strand displacement, fluorescence kinetic. Potency, µM (doses to about 114 µM), actives largely listed as inhibitors
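Kinetic readout of DNA synthesis with strand displacement by Pol beta. Compound and 10 nM enzyme sit 15 min at room temperature; 50 nM substrate starts the reaction, read immediately and at 10 min.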
Pol iota inh: DNA polymerase iota (human) inhibition. Potency, µM (titrated, usually from 115 µM), hits mostly inhibitors. AID 588590. Q9UNA4. Pol iota fluorescent replication assay, 10 min. 390,000 tested, 1% active
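Pol iota at 10 nM preincubated 15 min with compounds at room temperature; reaction started with fluorescent substrate, 50 nM final. Fluorescence read kinetically at 0 and 10 min; buffer-only wells as negative control.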
WRN helicase inh: inhibitors of human WRN helicase | Q14191 | WRN helicase unwinding, fluorescent forked duplex, kinetic | Potency, µM (series often up to 114 µM), actives largely listed as inhibitors | 360,000 tested, 0.46% active; note: nearly all actives have a fitted effect of over 55% in size
Target sequence (Q14191 whole entry, looked up): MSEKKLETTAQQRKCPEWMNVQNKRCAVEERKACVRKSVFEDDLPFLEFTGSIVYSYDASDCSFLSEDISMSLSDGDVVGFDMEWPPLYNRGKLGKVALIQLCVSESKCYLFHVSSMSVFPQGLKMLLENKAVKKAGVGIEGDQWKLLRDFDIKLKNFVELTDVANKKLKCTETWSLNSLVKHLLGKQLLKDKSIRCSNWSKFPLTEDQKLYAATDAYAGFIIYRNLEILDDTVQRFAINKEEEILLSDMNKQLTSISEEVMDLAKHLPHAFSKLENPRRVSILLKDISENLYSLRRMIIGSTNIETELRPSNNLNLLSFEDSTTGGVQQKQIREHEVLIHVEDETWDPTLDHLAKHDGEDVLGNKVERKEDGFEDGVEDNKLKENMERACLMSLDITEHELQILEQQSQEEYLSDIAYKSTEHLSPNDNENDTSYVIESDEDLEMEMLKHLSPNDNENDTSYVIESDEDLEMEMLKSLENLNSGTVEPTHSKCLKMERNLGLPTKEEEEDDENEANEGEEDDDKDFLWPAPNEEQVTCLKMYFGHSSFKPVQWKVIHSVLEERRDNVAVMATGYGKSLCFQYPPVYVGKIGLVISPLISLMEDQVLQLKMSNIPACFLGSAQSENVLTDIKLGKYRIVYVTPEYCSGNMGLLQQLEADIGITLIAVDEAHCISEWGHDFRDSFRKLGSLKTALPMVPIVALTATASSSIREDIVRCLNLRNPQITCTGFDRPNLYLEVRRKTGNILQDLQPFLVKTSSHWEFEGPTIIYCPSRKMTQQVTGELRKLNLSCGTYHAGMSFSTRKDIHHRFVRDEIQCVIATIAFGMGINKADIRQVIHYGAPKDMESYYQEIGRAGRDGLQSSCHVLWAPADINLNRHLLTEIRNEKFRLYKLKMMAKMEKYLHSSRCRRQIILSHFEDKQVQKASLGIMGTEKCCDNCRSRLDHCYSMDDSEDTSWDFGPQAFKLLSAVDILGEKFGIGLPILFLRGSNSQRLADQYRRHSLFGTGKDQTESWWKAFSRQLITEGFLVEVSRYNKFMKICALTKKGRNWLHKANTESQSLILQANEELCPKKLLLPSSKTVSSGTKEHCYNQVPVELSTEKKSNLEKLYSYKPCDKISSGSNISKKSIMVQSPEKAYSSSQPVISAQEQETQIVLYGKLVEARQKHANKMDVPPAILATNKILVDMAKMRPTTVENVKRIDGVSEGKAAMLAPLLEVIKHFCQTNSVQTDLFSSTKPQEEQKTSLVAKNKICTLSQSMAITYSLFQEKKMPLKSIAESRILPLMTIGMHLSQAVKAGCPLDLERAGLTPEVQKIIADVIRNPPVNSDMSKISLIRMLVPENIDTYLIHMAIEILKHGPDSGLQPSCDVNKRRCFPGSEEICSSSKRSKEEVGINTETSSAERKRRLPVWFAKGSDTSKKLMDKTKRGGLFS
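Kinetic red-fluorescence monitoring (525/598 nm) tracks WRN helicase activity after 100 nM fluorophore-quencher forked duplex and 2 mM ATP are added to 20 nM enzyme pretreated 15 min at room temperature with compound.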
POLH inh: blocks human DNA polymerase eta activity; Q9Y253; recombinant Pol eta, fluorescent DNA replication assay; Potency, µM (doses to about 114 µM), hits mostly inhibitors; 390,000 tested, 1.2% active; AID 588591
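Pol eta (10 nM) was preincubated with compounds for 15 min at room temperature, after which fluorescent replication substrate (50 nM final) was added to start the reaction. Fluorescence was read kinetically at 0 and 10 min.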
Pol kappa inh: DNA polymerase kappa (human) inhibition; purified Pol kappa, fluorescent DNA synthesis assay, 10 min; Potency, µM (highest dose often 107 µM), usual class: inhibitors; 400,000 tested, 0.53% active; AID 588579
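Kinetic fluorescence screen: compound preincubated 15 min RT with 10 nM enzyme; 50 nM substrate (final) initiates; reads at 0/10 min.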
Of the large screens only hits and unclear results are named; the others gave an inactive call. An excerpt weighted towards active compounds, which were near 2.3% of everything screened. Calls come from the whole dose curve; as a rule, active = well fitted curve in the direction sought with a large enough effect; inconclusive = small, poorly fitted or top-dose-only effect, or another doubt; inactive = no such curve, though single readings can be large; an effect the other way counts as inactive or inconclusive.

Oc1ccc(/C=N/NC(=S)Nc2cccnc2)c(O)c1	none
O=C(NCc1ccccn1)c1ccc(Cn2c(=S)[nH]c3ccc(Br)cc3c2=O)cc1	none
O=C(Nc1ccc(F)c(Cl)c1)NC1CC1	POLH inh inconclusive
Cc1ccc(Cl)cc1NC(=S)N(Cc1ccco1)C(C)c1cccs1 (centres undefined)	Pol iota inh 79µM
COc1cccc(Nc2ccccc2C(=O)O)c1	none
Fc1ccc(-c2nnc(-c3ccc(F)cc3)o2)cc1	none
Cc1cc2ccccn2c1C(=O)c1ccc(N/N=C/c2ccc(C(=O)O)cc2)c([N+](=O)[O-])c1	Pol beta inh inconclusive, Pol iota inh inconclusive, POLH inh 35µM
Oc1cc2cc(-c3csc(-c4ccc(F)cc4)n3)cc3c2n1CCC3	none (no result: Pol beta inh, WRN helicase inh, POLH inh)
COc1cc(/C=C2/SC(=O)NC2=O)ccc1Oc1ccc([N+](=O)[O-])cc1[N+](=O)[O-]	Pol iota inh inconclusive, POLH inh 50.1µM
O=C(COc1ccccc1/C=C1/NC(=O)NC1=O)Nc1ccccc1	none
CC(=O)O[C@]1(C(C)=O)CC[C@H]2C3C=C(Cl)C4=CC(=O)[C@@H]5C[C@H]5[C@]4(C)C3CC[C@@]21C (some centres undefined)	Pol beta inh inconclusive, Pol iota inh inconclusive (no result: WRN helicase inh, Pol kappa inh)
Oc1ccc(-c2nc3ccccc3s2)c(O)c1	none
CC[C@H](C)[C@H](NC(=O)[C@H](C)NC(=O)CNC(=O)[C@H](CCCCN)NC(=O)[C@H](CC(N)=O)NC(=O)[C@H](CO)NC(=O)CN)C(=O)N[C@H](C(=O)NCC(=O)N[C@@H](CC(C)C)C(=O)N[C@@H](CCSC)C(=O)O)[C@@H](C)CC	none (no result: Pol beta inh, Pol iota inh, WRN helicase inh, POLH inh)
O=C(O)c1ccc(NC(=O)c2cc3c([nH]c2=O)CCCC3=O)cc1	none (no result: Pol beta inh, WRN helicase inh, POLH inh)
C/C(=N\NC(=O)c1cccc(N/N=C(\C)c2ccco2)c1)c1ccco1	Pol iota inh 45µM, POLH inh 22µM, Pol kappa inh 89µM
CCC(C)C(=O)OCC1(c2ccc(C)cc2OC(=O)C(C)C)CO1 (centres undefined)	Pol beta inh 39.8µM, Pol iota inh inconclusive
NC(=O)COC(=O)c1c2c(nc3ccccc13)CCC2	Pol beta inh inconclusive, Pol iota inh inconclusive, POLH inh 35.5µM, Pol kappa inh inconclusive
O=C1CN(CCN2CC(=O)NC(=O)C2)CC(=O)N1	none (no result: Pol beta inh, WRN helicase inh, POLH inh)
COc1ccc(OC)c(-c2csc(NC(=O)COC(=O)c3ccc(NC(=O)CC#N)cc3)n2)c1	Pol iota inh 28µM, WRN helicase inh inconclusive, POLH inh 20µM, Pol kappa inh 50µM (no result: Pol beta inh)
Fc1ccc(-c2nnc(Cc3nnc(-c4ccc(F)cc4)o3)o2)cc1	Pol beta inh 40µM
CCCCc1nc2sc3c(SCC(=O)NCc4ccco4)ncnc3c2c2c1CCC2	Pol beta inh inconclusive, POLH inh 22.4µM
CCOC(=O)c1c(-c2ccc(C)cc2)csc1NC(=O)c1cc(=O)c2cc(C)cc(C)c2o1	none (no result: WRN helicase inh)
C#CCOCCOCCOCCNc1nc(N2CCN(C(=O)C(Cc3cc4ccccc4[nH]3)n3cc(C(N)C(C)CC)nn3)CC2)nc(N2CCN(C(=O)C(Cc3cc4ccccc4[nH]3)n3cc(C(N)C(C)CC)nn3)CC2)n1 (centres undefined)	Pol beta inh 20µM, Pol iota inh inconclusive
COC(=O)/C=C/c1ccc2c(c1)S(=O)(=O)N(C1CCCC1)[C@H]2CC(=O)OC	none (no result: Pol beta inh, WRN helicase inh, POLH inh)
O=C(O)COc1ccccc1/C=N/NC(=O)c1cc2ccccc2cc1O	Pol iota inh 14µM, Pol kappa inh inconclusive
CCN(C(=O)CN1CCN(c2ccc(O)cc2)CC1)c1c(N)n(Cc2ccccc2)c(=O)[nH]c1=O	Pol beta inh 44.7µM, Pol iota inh inconclusive
Cc1ccc(NC(=O)CSc2nnc(-c3ccccc3)n2C)cc1	none (no result: Pol beta inh, WRN helicase inh, POLH inh)
C=CCOc1ccc(/C=C2\SC(=S)N(NS(=O)(=O)c3ccc(C)cc3)C2=O)cc1	Pol beta inh inconclusive, Pol iota inh inconclusive, WRN helicase inh inconclusive, POLH inh 50µM
Cc1nc(-c2cccc(NC(=O)Nc3ccc([N+](=O)[O-])cc3)c2)no1	Pol beta inh inconclusive (no result: WRN helicase inh)
Nc1ccc(O)c(-c2nc3ccccc3s2)c1	Pol beta inh 7.94µM, Pol iota inh inconclusive, POLH inh inconclusive, Pol kappa inh inconclusive
O=C(OCC(=O)N1N=C(c2ccc(Cl)cc2)CC1c1ccco1)c1cncc(Br)c1 (centres undefined)	Pol iota inh inconclusive, POLH inh 44.7µM, Pol kappa inh inconclusive (no result: Pol beta inh)
CCOc1ccc(-c2cccc(NS(=O)(=O)c3c(C)cc(C)cc3C)c2)nn1	none (no result: WRN helicase inh)
Cc1cccc(C)c1OCc1cn(CC(=O)c2ccc(O)cc2)nn1	Pol iota inh 7.94µM (no result: Pol beta inh)
O=C(NC1CCCCC1)c1ccc([N+](=O)[O-])o1	none
CC1C/C(=N\NC(N)=S)c2cc(Cl)ccc2S1 (centres undefined)	Pol iota inh 79.4µM
CCOC(=O)N(C(=O)c1ccccc1)c1ccccc1	none (no result: Pol beta inh, WRN helicase inh, POLH inh)
O=C(NC1CCSC1=O)c1ccccc1 (centres undefined)	none
CCC(=O)Oc1ccc(/C=C(\C#N)c2nc3ccccc3[nH]2)cc1OC	none (no result: WRN helicase inh, POLH inh)
CCN(CCC(=O)O)c1ccc(/C=C/c2ccnc3ccccc23)cc1	Pol iota inh inconclusive (no result: Pol beta inh, WRN helicase inh, POLH inh)
O=C(O)CSc1ncnc2c1oc1ccccc12	none
Cc1c(C#N)c(O)[nH]c(=O)c1N=Nc1ccc(Cl)c(C(=O)O)c1	none
O=C(N/N=C/c1ccc([N+](=O)[O-])o1)c1ccccc1NS(=O)(=O)c1cccs1	Pol beta inh inconclusive, Pol iota inh 40µM, POLH inh 56µM
O=C(N/N=C/c1ccco1)C1CC1c1ccccc1 (centres undefined)	Pol beta inh 16µM, Pol iota inh 32µM, POLH inh inconclusive, Pol kappa inh inconclusive
O=C(Nc1ccc(N2CCOCC2)cc1)Nc1ccc2nc(-c3ccco3)c(-c3ccco3)nc2c1	Pol beta inh 5µM

Screens deposited in PubChem by National Center for Advancing Translational Sciences (NCATS).
